This is an account of results in PubChem BioAssay (EPA / NIEHS).

SMILES strings stand for the structures. Active and inactive are the calls of the source. Rule for the calls: active = hit-call score of the fitted dose curve at least 0.9, where 1 is the maximum; inactive = score below 0.9.

Broadly, the AC50 is the concentration giving half of the maximal activity seen.

Read-out in the assay: Interferon-gamma inducible Protein 10 (IP10), CXCL10 (gene 3627)
As to the kind of experiment: BSK_KF3CT_IP10: BioMAP Diversity Plus: KF3CT Assay for Interferon-gamma inducible Protein 10 (IP10) Biomarker Activity (AID 2283068). To be noted: primary human keratinocytes with fibroblasts; actives raise or lower the signal. The method, then:
BSK_KF3CT is a cell-based, multiplexed-readout assay that uses keratinocytes and foreskin fibroblasts, a human skin primary cell co-culture, with measurements taken at 24 hours after chemical dosing in a 96-well plate.BSK_KF3CT_IP10 is an assay component measured in the BSK_KF3CT assay. It measures IP-10 antibody related to regulation of gene expression using ELISA technology.Data from the assay component BSK_KF3CT_IP10 was analyzed into 1 assay endpoint. This assay endpoint, BSK_KF3CT_IP10, was analyzed with bidirectional fitting relative to DMSO as the negative control and baseline of activity. Using a type of binding reporter, gain or loss-of-signal activity can be used to understand changes in the signaling as they relate to the gene CXCL10. Furthermore, this assay endpoint can be referred to as a primary readout, because this assay has produced multiple assay endpoints where this one serves a signaling function. To generalize the intended target to other relatable targets, this assay endpoint is annotated to the cytokine intended target family, where the subfamily is chemotactic factor.
The levels of cell surface (or secreted, indicated by the prefix "s") biomarker endpoints were measured by ELISA. Overt cytotoxicity to cells in confluent adherent cultures (all systems other than the BT system) was assessed by measuring total protein levels using sulforhodamine B (SRB) staining in parallel cultures at the time of biomarker measurements, indicated as SRB endpoints. For proliferation assays for adherent cell types, individual cell types are cultured at sub-confluence and relative cell numbers quantified by SRB staining at time points optimized for each system (48 h: 3C and CASM3C systems; 72 h: BT and HDF3CGF systems; 96 h: SAg system). SRB was performed by staining cells with 0.1% SRB after fixation with 10% TCA and reading wells at 560 nm.Viability and proliferation of PBMC (T cells) was quantified by Alamar Blue reduction for the SAg and BT systems. For PBMC viability (referred to as PBMC Cytotoxicity within the assay endpoint names), cells were plated (75,000/well in a 96-well plate) and then chemical samples added for 1 h before addition of activators, SEB and TSST-1 (20 ng/mL final concentration each). Cells were incubated for 90 h. Then, Alamar Blue (20 uL/well) (Invitrogen, Cat DAL1100) was added for 6 h, and the plates were read with a fluorescence microplate reader at 546/580 nm (excitation/emission). For PBMC proliferation, cells were plated and activated as above but incubated for only 16 h prior to addition of Alamar Blue. Plates were read after 6 h.
Take `CNCc1ccc(NC(=O)c2c[nH]c3c2C(=O)CCC3)cc1`: the result was inactive.

`O=C(NS(=O)(=O)/C=C/c1ccccc1)c1ccc(F)cc1Cl`: the result was inactive.

Regarding `COc1ccc(/C=C/S(=O)(=O)NC(=O)c2ccc(C)cc2Cl)cc1`, the AC50 was 32.6 µM (active).

As to `On1ccccc1=S`, the AC50 is 10.3 µM (active).

In the case of `O=C1CCCCCN1`, the result was inactive.

Regarding `Cc1c(-c2cccnc2)c2ccccc2n1CCCCC(=O)O`, the result was inactive.

In the case of `CC(=O)OC[C@H]1O[C@@](COC(C)=O)(O[C@H]2O[C@H](COC(C)=O)[C@@H](OC(C)=O)[C@H](OC(C)=O)[C@H]2OC(C)=O)[C@@H](OC(C)=O)[C@@H]1OC(C)=O`, the result was inactive.

As for `Oc1ccc2c(c1)-c1ccccc1C2`, the result was inactive.

On to `CCCC(=O)OCC`, for which the result was inactive.

For the molecule `CCNc1ccccc1`, the outcome was inactive.

As to `O=P(OC(CCl)CCl)(OC(CCl)CCl)OC(CCl)CCl`, the result was inactive.

Take `COC(=O)c1ccccc1O`: the result was inactive.

Consider `COc1ccc2sc(C(=O)Nc3nnn[nH]3)c(OC(C)C)c2c1`, for which the AC50 is 25.4 µM (active).

`Nc1ccc(Nc2ccccc2)cc1`: the outcome was inactive.

In the case of `CCn1nc(Cc2ccccc2)cc1C1CCN(C[C@H]2C[C@H](N(C)[C@@H](C(=O)O)C(C)C)C[C@@H]2c2cccc(F)c2)CC1`, the result was inactive.

Take `CCOC(=O)CC(CC(=O)OCC)(OC(C)=O)C(=O)OCC`: the result was inactive.

On to `O=C1OC(=O)C2C3C=CC(C3)C12` (stereo not given), for which the outcome was inactive.

On to `O=C(O)c1cccc(Oc2ccccc2)c1`, for which the result was inactive.

As for `CC1(C)C(=O)N(Br)C(=O)N1Br`, the result was inactive.

For the molecule `CC(C)=CCC/C(C)=C/CO`, the result was inactive.

Regarding `CC[C@H](C)C(=O)O[C@H]1C[C@@H](C)C=C2C=C[C@H](C)[C@H](CC[C@@H]3C[C@@H](O)CC(=O)O3)[C@H]21`, the AC50 is 34.6 µM (active).

Regarding `O=C(O)CC(O)C(=O)O` (stereo not given), the outcome was inactive.

For `CC(C)=CCC/C(C)=C\CO`, the outcome was inactive.

As for `CCCCC(CC)COC(=O)c1ccc(C(=O)OCC(CC)CCCC)cc1` (stereo not given), the result was inactive.

With `Nc1cccc(N)c1`, the result was inactive.

Take `O=C(O)c1cccc(N(Cc2cccnc2)c2ccc(OC(F)F)c(OC(F)F)c2)c1`: the outcome was inactive.

`C=CC(=C)CCC=C(C)C`: the outcome was inactive.

On to `CNS(=O)(=O)c1cc(C(=O)N2CCC(CCN3C4CCC3CC(n3c(C)nc5ccccc53)C4)(c3cccc(F)c3)CC2)c(Cl)cc1F` (stereo not given), for which the result was inactive.

For `CC(C)CC(C)(O)C#CC(C)(O)CC(C)C` (stereo not given), the outcome was inactive.

With `CC(O)CN(CCN(CC(C)O)CC(C)O)CC(C)O` (stereo not given), the outcome was inactive.

With `C1=CCCC=CCCC=CCC1`, the outcome was inactive.

With `CC(=O)OCCC(C)C`, the result was inactive.

In the case of `CCOC(=O)c1ccc(C2CCC(NC[C@H](O)COc3ccc(O)c(NS(C)(=O)=O)c3)CC2)cc1` (stereo not given in full), the outcome was inactive.

Regarding `O=c1[nH]c2ccc(S(=O)CCN3CCC(Cc4ccc(F)cc4)CC3)cc2o1` (stereo not given), the outcome was inactive.

For the molecule `CCCCC(CC)COC(=O)CCCCCCCCC(=O)OCC(CC)CCCC` (stereo not given), the outcome was inactive.

As to `C=CCCCCCCCCC(=O)O`, the result was inactive.

Take `CCN(C(=O)c1cc(C)cc(OC[C@H](C)Nc2ccncc2)c1)C(C)C`: the outcome was inactive.

Turning to `CC/C(=C\C(=N/O)C(N)=O)C(C)[N+](=O)[O-]` (stereo not given), the result was inactive.

As for `CCCCCCCCCCCCCCCO`, the result was inactive.

In the case of `CN(C)c1ccc(Cc2ccc(N(C)C)cc2)cc1`, the result was inactive.
